The values below come from PubChem BioAssay.

The structures appear in SMILES notation. Activity calls are given as the source filed them.

For experiment [1], the system named is Plasmodium falciparum Sir2 (PF13_0152, Sir2A). The experiment can be described thus: Plasmodium falciparum Sir2A binding compounds – biochemical, small-molecule microarray, 635 nm fluorescence, primary screen (AID 1098).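 Further: score merges spot fluorescence intensity with its signal-to-noise ratio.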 To be noted: fluorescence 635 nm, higher = more signal.
A short description of experiment [2]: probe aDKK1 binding to arrayed compounds – biochemical, biotinylated probe, 635/667 nm fluorescence, primary screen (AID 1099).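 Further: score merges 667nm spot fluorescence with signal to noise across triplicate slides; reference of the scale not given here.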 To be noted: small-molecule microarray, higher = more signal.
The nature of experiment [3]: probe aCHRDL2 binding to arrayed compounds – biochemical, biotinylated probe, 635/667 nm fluorescence, primary screen (AID 1100). The note with it: small-molecule microarray, higher = more signal.
Experiment [4] is described as follows: change in splice reporter luminescence, either direction, cell-based, HEK293, spliceosome inhibition project, primary screen (AID 1101).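 Further: HEK293 cells carrying a splicing-competent luciferase reporter gene; test concentration not given here.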 The note with it: HEK293 splicing luciferase reporter, 24 h, higher = more signal, called active from +8 up or from −8 down. In general terms: In a reporter assay the amount or activity of a reporter protein is the signal.
Experiment [5] concerns the target Fibroblast growth factor 10 (Homo sapiens) (UniProt O15520). The experiment is described as follows: compounds binding fibroblast growth factor 10 – biochemical, small-molecule microarray, 635 nm fluorescence, primary screen (AID 1102). The note with it: FGF10 binding, fluorescence 635 nm, higher = more signal.
Experiment [6] concerns glycogen synthase kinase-3 (GSK3A per assay name; protocol says GSK3B). The experiment is described as follows: compounds binding glycogen synthase kinase-3 – biochemical, small-molecule microarray, 635 nm fluorescence, GSK3A, primary screen (AID 1103). Further: the record names both GSK3A and GSK3B. The note with it: fluorescence 635 nm, higher = more signal.
Experiment [7] deals with Epidermal growth factor receptor (Homo sapiens) (UniProt P00533). The experiment is described as follows: compounds binding epidermal growth factor receptor – biochemical, small-molecule microarray, 635 nm fluorescence, primary screen (AID 1104).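 Further: score merges 667 nm emission intensity with spot signal to noise over triplicate slides.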 The note with it: EGFR binding, higher = more signal.
Chain of Epidermal growth factor receptor (Homo sapiens) (P00533 whole entry, looked up): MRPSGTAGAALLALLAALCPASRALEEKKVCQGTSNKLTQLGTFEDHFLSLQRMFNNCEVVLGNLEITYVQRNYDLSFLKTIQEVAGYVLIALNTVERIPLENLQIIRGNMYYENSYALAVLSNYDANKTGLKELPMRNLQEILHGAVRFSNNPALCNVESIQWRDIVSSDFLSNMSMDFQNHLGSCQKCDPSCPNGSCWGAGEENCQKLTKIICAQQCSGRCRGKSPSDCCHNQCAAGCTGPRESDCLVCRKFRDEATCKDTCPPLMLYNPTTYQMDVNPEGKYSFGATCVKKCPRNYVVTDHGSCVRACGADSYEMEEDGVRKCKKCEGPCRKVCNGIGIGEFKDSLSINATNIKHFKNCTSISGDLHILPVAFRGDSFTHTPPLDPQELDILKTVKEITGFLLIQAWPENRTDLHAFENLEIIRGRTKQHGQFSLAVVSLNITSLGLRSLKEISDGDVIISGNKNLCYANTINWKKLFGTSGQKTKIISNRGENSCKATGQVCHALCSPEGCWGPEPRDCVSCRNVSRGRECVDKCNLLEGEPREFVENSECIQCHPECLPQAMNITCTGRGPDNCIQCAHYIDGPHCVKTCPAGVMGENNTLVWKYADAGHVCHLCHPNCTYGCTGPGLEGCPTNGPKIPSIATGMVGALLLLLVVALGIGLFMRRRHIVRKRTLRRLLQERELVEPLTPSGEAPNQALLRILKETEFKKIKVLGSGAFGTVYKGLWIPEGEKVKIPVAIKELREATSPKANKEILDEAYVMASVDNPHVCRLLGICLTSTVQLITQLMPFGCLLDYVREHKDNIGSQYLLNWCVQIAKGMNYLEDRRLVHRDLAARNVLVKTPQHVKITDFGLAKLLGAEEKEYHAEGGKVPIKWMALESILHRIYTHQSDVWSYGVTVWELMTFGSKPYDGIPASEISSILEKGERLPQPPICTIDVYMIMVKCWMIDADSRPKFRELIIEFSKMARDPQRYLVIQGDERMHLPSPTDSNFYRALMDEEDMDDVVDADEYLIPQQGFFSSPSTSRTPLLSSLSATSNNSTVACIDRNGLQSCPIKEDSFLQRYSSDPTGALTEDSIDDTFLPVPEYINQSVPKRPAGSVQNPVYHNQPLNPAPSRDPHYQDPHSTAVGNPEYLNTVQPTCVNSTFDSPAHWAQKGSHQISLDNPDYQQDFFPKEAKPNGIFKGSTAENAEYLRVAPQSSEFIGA
The target of experiment [8] is Follistatin-related protein 3 (Homo sapiens) (UniProt O95633). The experiment can be described thus: compounds binding follistatin-related protein 3 – biochemical, small-molecule microarray, 635 nm fluorescence, primary screen (AID 1105).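 Further: score merges emission near 667 nm and signal to noise per printed spot across three slides.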 The note with it: FSTL3 binding, higher = more signal.
Chain of Follistatin-related protein 3 (Homo sapiens) (O95633 whole entry, looked up): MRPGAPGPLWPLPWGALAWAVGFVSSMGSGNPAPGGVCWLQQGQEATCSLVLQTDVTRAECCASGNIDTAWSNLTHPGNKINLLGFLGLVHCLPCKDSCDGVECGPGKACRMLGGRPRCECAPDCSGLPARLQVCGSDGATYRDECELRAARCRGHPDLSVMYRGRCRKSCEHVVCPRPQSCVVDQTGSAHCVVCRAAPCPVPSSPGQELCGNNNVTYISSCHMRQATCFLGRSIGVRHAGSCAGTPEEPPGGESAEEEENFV
Experiment [9] addresses Dickkopf-related protein 1 (Homo sapiens) (UniProt O94907). The experiment can be described thus: small molecules binding DKK1 protein – biochemical, small-molecule microarray, 635 nm fluorescence scan, primary screen (AID 1106).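 Further: score merges emission near 667 nm with signal to noise over three replicate slides.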 To be noted: higher = more signal.
The test system of experiment [10] is Inhibin beta A chain (activin A). The experiment is described as follows: small molecules binding activin A – biochemical, small-molecule microarray, 635 nm fluorescence scan, primary screen (AID 1107).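 Further: mouse activin A protein probed at 4.33 µg/mL on printed slides; score merges bound-protein fluorescence near 667 nm with spot signal-to-noise.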 The note with it: INHBA, higher = more signal.

Chain of Dickkopf-related protein 1 (Homo sapiens) (O94907 whole entry, looked up): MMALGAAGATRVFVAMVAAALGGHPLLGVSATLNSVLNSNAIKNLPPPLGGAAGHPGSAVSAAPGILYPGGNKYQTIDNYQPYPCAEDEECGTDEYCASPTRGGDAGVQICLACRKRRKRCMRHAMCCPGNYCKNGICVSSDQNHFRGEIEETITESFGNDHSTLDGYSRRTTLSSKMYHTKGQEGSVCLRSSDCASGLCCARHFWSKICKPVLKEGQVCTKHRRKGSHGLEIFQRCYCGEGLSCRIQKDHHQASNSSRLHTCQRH
Chain of Fibroblast growth factor 10 (Homo sapiens) (O15520 whole entry, looked up): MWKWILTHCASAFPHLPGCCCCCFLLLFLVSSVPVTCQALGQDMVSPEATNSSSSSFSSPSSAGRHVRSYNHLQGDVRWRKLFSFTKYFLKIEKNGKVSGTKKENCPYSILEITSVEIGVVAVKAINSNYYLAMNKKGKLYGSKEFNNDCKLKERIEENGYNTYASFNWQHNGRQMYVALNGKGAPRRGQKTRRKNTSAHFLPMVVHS

On to `COc1ccc(O[C@H]2C=C[C@@H](c3ccccc3)O[C@@H]2CON=CC[C@@H]2C=C[C@H](OC(C)=O)[C@@H](COC(C)=O)O2)cc1`, for which the composite z-score in experiment [1] was 0.277; in [2], -0.229; in [3], 0.0216; in [5], -0.0104; in experiment [6] it was -0.603; in experiment [7], 0.238. Moreover, the composite z-score in experiment [8] was 0.128; in experiment [9], 0.105; in [10], 0.606. Moreover, the z-score in experiment [4] is 0.731 (inactive).
Regarding `COC(=O)[C@@H]1CC[C@H](C)[C@@H](c2ccc(C)cc2)N1C(=O)c1ccc(C=NO[C@H](C)c2cn([C@H](CO)Cc3ccccc3)nn2)cc1`, the composite z-score in experiment [1] stood at 0.652; in experiment [2], 0.178; in experiment [3], 0.115; in experiment [5] it was 0.694; in experiment [6] it was 0.835; in experiment [7], 0.551. Also, the composite z-score in experiment [8] was 1.05; in [9], 0.81; in [10], 0.135. For the same molecule, in experiment [4], the z-score is -0.178 (inactive).
For `COC(=O)[C@@H]1CC[C@H](C)[C@@H](c2ccc(C)cc2)N1C(=O)c1ccc(C=NO[C@@H]2O[C@H](COC(C)=O)[C@@H](OC(C)=O)[C@H](OC(C)=O)[C@H]2OC(C)=O)cc1`, the composite z-score is 0.32 in experiment [1]; -0.254 in experiment [2]; -0.393 in [3]; 0.666 in experiment [5]; 0.798 in [6]; 0.323 in experiment [7]. The composite z-score in experiment [8] is 0.92; in experiment [9] it was 0.374; in experiment [10], -0.059. In addition, the z-score in experiment [4] was -1.56 (inactive).
`CCCNC(=O)OC[C@H]1O[C@H](c2ccccc2)C=C[C@@H]1Oc1ccc(OC)cc1`: the composite z-score in [1] was -0.361; in experiment [2], -0.377; in experiment [3] it was -0.396; in experiment [5] it was 0.0708; in [6] it was -0.0811; in [7] it was 0.424. The composite z-score in [8] is 0.108; in [9], -0.0332; in experiment [10], -0.339. The z-score in [4] is -0.0906 (inactive).
In the case of `O=C1[C@H]2[C@H]3[C@H](O)[C@H](O)CC(=NOC[C@@H](O)COCc4ccco4)[C@H]3CC[C@H]2C(=O)N1Cc1ccccc1`, the composite z-score is 0.467 in [1]; -0.49 in [2]; -0.964 in [3]; 0.378 in experiment [5]; 0.0077 in experiment [6]; 0.522 in [7]. In addition, the composite z-score in experiment [8] turned out to be 0.404; in experiment [9], 0.901; in experiment [10], 0.764. For the same molecule, in experiment [4], the z-score was -0.907 (inactive).
On to `CCOC(=O)NN=C1C[C@@H](O)[C@@H](O)[C@@H]2[C@@H]3C(=O)N(Cc4ccc5c(c4)OCO5)C(=O)[C@@H]3CC[C@H]12`, for which the composite z-score in experiment [1] was 0.263; in experiment [2] it was -0.238; in [3], -0.233; in experiment [5], 0.0798; in [6] it was -0.566; in experiment [7], -0.0894. Moreover, the composite z-score was -0.199 in experiment [8], -0.108 in [9] and 0.0787 in experiment [10]. Besides, in experiment [4], the z-score was 0.346 (inactive).
Turning to `C[n+]1ccc(-c2ccc(CO)cc2)cc1`, the composite z-score in [1] was -1.19; in [2], 0.116; in [3] it was 0.808; in experiment [5], 0.747; in experiment [6], -0.435; in experiment [7], 1.51. Moreover, the composite z-score turned out to be 1.6 in [8], 0.953 in [9] and 2.16 in [10]. Also, the z-score in experiment [4] is 1.29 (inactive).
`COC(=O)CC=C[C@@H](C)[C@@H](C=NO[C@H](C)c1cn([C@H](CO)Cc2ccccc2)nn1)OC`: the composite z-score was 0.611 in experiment [1]; -0.233 in experiment [2]; -0.736 in [3]; 0.877 in [5]; 0.483 in [6]; 0.952 in experiment [7]. Also, the composite z-score in [8] is 0.515; in experiment [9], 1.06; in experiment [10] it was -0.34. In addition, in experiment [4], the z-score is 0.934 (inactive).
As to `CO[C@@H]1COC(=O)[C@@H](C)NC(=O)CC=C[C@@H](C)[C@H](NS(=O)(=O)c2ccc(C)cc2)COC(=O)[C@H](C)NC(=O)CC=C[C@H]1C`, the composite z-score in [1] is 1.49; in experiment [2], -0.629; in experiment [3], -1.22; in experiment [5], 0.611; in experiment [6], 0.625; in experiment [7], 0.57. For the same molecule, the composite z-score in experiment [8] came out at 0.661; in experiment [9] it was 0.822; in experiment [10] it was 1.4. Further, the z-score in experiment [4] was 0.347 (inactive).
As for `CO[C@H]1COC(=O)CC=C[C@H](C)[C@@H](OC)COC(=O)[C@H](C)COC(=O)CC=C[C@@H]1C`, the composite z-score in experiment [1] is 0.661; in experiment [2] it was -0.822; in experiment [3], -1.53; in experiment [5], 0.0773; in experiment [6], 0.429; in [7], 1.36. Also, the composite z-score in experiment [8] was found to be 1.1; in experiment [9] it was 1.78; in [10], 1.52. Moreover, the z-score in experiment [4] was -0.0334 (inactive).
With `CO[C@H]1COC(=O)[C@@H](C)COC(=O)[C@@H](OCc2ccccc2)C=C[C@@H]1C`, the composite z-score was 0.212 in experiment [1]; -0.439 in [2]; -0.514 in experiment [3]; -0.162 in experiment [5]; -0.227 in experiment [6]; -0.0072 in experiment [7]. Further, the composite z-score in experiment [8] was -0.13; in experiment [9], 0.348; in experiment [10], 0.18. For the same molecule, the z-score in [4] was 0.232 (inactive).
With `COC(=O)[C@H](C)NC(=O)CCC1CC(OC(=O)NCc2cccc3ccccc23)CC2(CCCC(COC(=O)NCC(c3ccccc3)c3ccccc3)O2)O1` (stereo not given in full), the composite z-score in experiment [1] is 0.208; in experiment [2], -0.0014; in experiment [3], -0.523; in [5], 0.715; in experiment [6], 1.27; in [7], 0.702. Further, the composite z-score is 0.601 in experiment [8], 0.386 in experiment [9] and -0.396 in experiment [10]. In [4], the z-score was 0.026 (inactive).
With `COc1ccc(O[C@@H]2[C@H](O)CO[C@H]2C=Cc2ccccc2)cc1`, the composite z-score in experiment [1] is 0.1; in [2], -0.274; in experiment [3], -0.379; in experiment [5], 0.0279; in experiment [6], -0.0395; in experiment [7] it was -0.033. The composite z-score in experiment [8] was -0.267; in experiment [9], -0.275; in [10] it was 0.799. Besides, the z-score in experiment [4] was -0.878 (inactive).
